HT1080 IDH1KD tx: kills HT-1080 cells with IDH1 knockdown; HT-1080 IDH1 knockdown viability, ATP luminescence, 48 h; Potency, µM (series often up to 46.1 µM), for inactives: top-dose activity, negative = toxicity, most hits filed as cytotoxic; 360,000 tested, 2% active;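 further: 0% = DMSO wells and -100% = cell-free medium wells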
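Knockdown cells (IDH1KD HT-1080) received compounds 2 h after plating at 750 cells/well and were kept 48 h at 37 °C in 5% FBS RPMI. A CellTiter-Glo luminescence read gave % activity for curve fitting.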
KB-3-1 cytotox: KB-3-1 parental cell cytotoxicity | 400,000 tested, 1.4% active | Potency, µM (highest dose often 46.1 µM), most hits filed as cytotoxic | AID 1347075 | KB-3-1 viability, CellTiter-Glo ATP luminescence, 72 h; further: on the % scale 0 is the no-effect control and ±100 the full control effect; nearly all actives have a fitted effect of over 60% in size
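KB-3-1 cells, DMEM (no phenol red) + 10% FBS; compound by pin transfer, 72 h, 37 °C. Readout: CellTiter-Glo luminescence after 10 min. Data normalized, curve-fitted.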
MCF10A rereplic: DNA re-replication induction in MCF 10a cells. MCF 10A DNA re-replication, Hoechst nuclear intensity, 48 h. Potency, µM (titrated, usually from 46.1 µM), for inactives: at the top dose activity, positive = re-replication, usual class: activators. 350,000 tested, 2.9% active; further: % of control where 0% means no effect; nearly all actives have a fitted effect of over 50% in size
HT1080NT lethal: kills 2HG-producing HT-1080-NT fibrosarcoma cells; Potency, µM (top dose mostly 46.1 µM), without a hit: at the top dose activity, negative = less viability, actives largely listed as cytotoxic; AID 686970; HT-1080-NT fibrosarcoma viability, CellTiter-Glo ATP luminescence, 48 h; 360,000 tested, 1.6% active;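 further: NT is the 2HG producing partner of a matched IDH1 knockdown line; 0% = DMSO-treated cells and -100% = media-only wells without cells; nearly all actives have a fitted effect of over 55% in size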
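Viability of the 2HG-overproducing fibrosarcoma line after 48 hours of compound exposure at 37 degrees C was determined by luminescence with CellTiter-Glo, and concentration-effect curves were then fitted and categorized.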
KB-V1 cytotox: KB-V1 MDR subline cytotoxicity | KB-V1 MDR cells viability, CellTiter-Glo, 72 h | Potency, µM (doses to about 46.1 µM), actives largely listed as cytotoxic | 400,000 tested, 3.4% active | AID 1347076; further: on the % scale 0 is the no-effect control and ±100 the full control effect; nearly all actives have a fitted effect of over 60% in size
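KB-V1, DMEM (no phenol red) + 10% FBS; cpd pin-transferred, titration series; 72 h, 37 degrees C; CellTiter-Glo, luminescence. Data normalized, curve-fit.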
SW480 rerep: inducers of DNA re-replication in SW480 colon cancer cells; SW480 DNA re-replication, Hoechst DNA content imaging, 48 h; Potency, µM (titrated, usually from 46.1 µM), inactives show at the top dose re-replication activation, most hits filed as activators; 340,000 tested, 1.8% active; further: % of control where 0% means no effect; nearly all actives have a fitted effect of over 55% in size
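Treated cells incubate 48 hr (37 C, 5% CO2), are stained 40 min with Hoechst, and nuclear fluorescence is enumerated; a rise in nuclei with high DNA signal marks re-replication.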
* = called active by the depositor; i = inactive; ? = inconclusive; · = no result shown; [ ] = dose if it differs, or a comment. The list is not random: actives were taken first. Their share in the collection is about 7.9%. The call rests on the fitted dose curve; in most records, active means well fitted curve in the direction sought with a large enough effect; inconclusive means small, poorly fitted or top-dose-only effect, or another doubt; inactive means no such curve, though single readings can be large; an effect the other way counts as inactive or inconclusive. Potency means the concentration at half of the fitted maximal effect.

SMILES	HT1080 IDH1KD tx	KB-3-1 cytotox	MCF10A rereplic	HT1080NT lethal	KB-V1 cytotox	SW480 rerep
Cc1ccc(NC(=O)c2c(C)oc3ccc(O)c(CN4CCCCC4)c23)cc1	·	i	·	·	i	·
CCOc1cc(N2CCOCC2)c(OCC)cc1NC(=O)c1cccc(S(=O)(=O)N2CCOCC2)c1	?	i	6%	13%	15µM*	0%
O=[N+]([O-])c1cccc(S(=O)(=O)N2CCN(c3nc(-c4cccs4)nc4ccccc34)CC2)c1	·	i	·	·	i	·
COC(=O)[C@@]12C[C@@H](CC(=O)NCc3ccccc3)C(=O)N(Cc3ccc4c(c3)OCO4)C1=CCC(C)(C)C2	?	?	·	?	21µM*	·
CCOC(=O)C1=C(C)NC(C)=C(C(=O)OCC)C1/C=C/c1ccccc1OC	-6%	i	?	-7%	21µM*	23µM*
CCOC(=O)[C@]12CCCC=C1N(Cc1ccc3c(c1)OCO3)C(=O)[C@H](CC(=O)NCCCOC)C2	2%	i	·	12%	i	·
O=C(Nc1ccc2oc(-c3ccccc3)nc2c1)c1cccs1	-10%	i	8%	-16%	i	-5%
Cc1cccc(-n2ccnc2SCC(=O)Nc2nccs2)c1	11%	i	9%	14%	i	-6%
COc1cc(Cl)cc(/C=N\NC(=O)c2ccc3c(c2)OCO3)c1O	9.2µM*	i	·	9.2µM*	?	·
COc1cnc(-c2ccccn2)nc1Sc1cccc(Cl)c1	?	i	21µM*	?	?	12µM*
CCOC(=O)c1c(NC(=O)COc2ccc3ccc(=O)oc3c2)sc(C(=O)N(C)C)c1C	14%	i	0%	7%	i	-2%
CCc1ccc(-c2cn(-c3nc(C)cc(C)n3)c(=N)o2)cc1	-13%	21µM*	23µM*	-29%	?	0%
CO/N=C1\CCCc2c(C(=O)NN)sc(SC)c21	16µM*	i	16µM*	16µM*	i	?
O=C(c1cccc(S(=O)(=O)Nc2ccccc2Cl)c1)N1CCC1	0%	i	0%	1%	i	-2%
COc1ccc(S(=O)(=O)N(C)C[C@H]2Oc3c(cccc3N(C)C)C(=O)N([C@H](C)CO)C[C@@H]2C)cc1	6%	i	3%	-3%	i	-1%
Cc1cc(=O)[nH]c2ccc(O)cc12	·	i	·	·	i	·
CCn1c(/C=C/c2cccc([N+](=O)[O-])c2)nc2ccccc2c1=O	9%	?	15%	14%	21µM*	3%
Cc1cnc(NC(=O)CCc2ccccc2)s1	?	?	10µM*	?	i	13µM*
C#CCN(C1CCCC1)S(=O)(=O)C=C	·	?	·	·	i	·
CCOC(=O)c1ccc(/C=C2/C=C(c3ccccc3)N(c3ccc(Cl)c(C(=O)O)c3)C2=O)cc1	9.2µM*	?	21µM*	26µM*	i	10%
CN(C)C=NC(=O)c1ccc(N2CCN(c3ncc(C(F)(F)F)cc3Cl)CC2)cc1	?	i	15µM*	?	i	-1%
CC(C)(C)c1ccc(C(=O)NNc2ncccc2-n2cccc2)cc1	-1%	i	13%	-5%	i	0%
COc1ccc(OC)c(CCNC(=O)c2cc3cccc4c3n2CCS4)c1	·	i	·	·	i	·
CCC(C)C1/C=C\CC(NC(=O)OCC2c3ccccc3-c3ccccc32)CC(=O)N1Cc1ccccc1 (stereo not given)	?	i	?	-27%	i	-4%
CCOc1ccccc1NC(=O)CCNC(=O)C1CCN(S(=O)(=O)c2ccccc2)CC1	8%	i	·	-5%	i	·
SMILES	HT1080 IDH1KD tx	KB-3-1 cytotox	MCF10A rereplic	HT1080NT lethal	KB-V1 cytotox	SW480 rerep
CCOc1cc(/C=C/c2ccc3cccc([N+](=O)[O-])c3n2)ccc1OCC(=O)N(C)C	-15%	?	28%	5%	18µM*	?
CC(C)(C)n1nnnc1C(c1cccs1)N(Cc1ccccc1)Cc1cccnc1 (stereo not given)	7%	?	5%	8%	?	-2%[9.22 µM]
COc1cccc(OCc2cc(C3Nc4ccccc4C(=O)N3Cc3ccccc3)ccc2OC)c1 (stereo not given)	·	i	·	·	i	·
Cc1ccc(/C(N)=N/OC(=O)C(C)c2ccc([N+](=O)[O-])cc2)cc1 (stereo not given)	10%	i	-16%	3%	i	-3%
O=C(Nc1cccc2cccnc12)c1ccc(Cl)cc1Cl	0%	i	-1%	-2%	i	3%
COc1ccc(CCN2C(=O)NC(NC(=O)c3ccccc3OC)(C(F)(F)F)C2=O)cc1OC (stereo not given)	·	i	·	·	i	·
CCc1cc2cc(C(=O)N3CCN(c4ccccc4)CC3)sc2s1	10%	i	15%	10%	i	16%
Cn1cccc1C(C(=O)NC1CCCCC1)N(C(=O)Cc1cccs1)C1CC1 (stereo not given)	-9%	i	3%	-4%	6.5µM*	-2%
CC(C)C(=O)N[C@H]1CCC2C3CC=C4C[C@@H](O)CC[C@]4(C)C3CC[C@@]21C (stereo not given in full)	8%	i	8%	4%	i	-5%
CCOc1ccc2nc(NC(=O)c3cnccn3)sc2c1	8%	i	-5%	15%	i	1%
CC(C)Sc1ncc(Cl)c(C(=O)N(Cc2ccc(N(C)C)cc2)C2CCS(=O)(=O)C2)n1 (stereo not given)	·	i	·	·	i	·
CCOC(=O)c1cccc(NC(=O)CSc2nc3ccccc3c(=O)n2CCOC)c1	0%	i	25%	4%	4.6µM*	-1%
CCCCCCCCN1[C@@H](CC(=O)OC)c2cc(C(F)(F)F)ccc2S1(=O)=O	-2%	i	25%	-1%	?	3%
COc1ccc(NC(C)C(=O)Nc2ccc(C#N)cc2)cc1Cl (stereo not given)	?	i	7%	?	21µM*	-9%
Cc1cc([N+](=O)[O-])c2[nH]c(C(=O)N/N=C/c3ccccc3C(=O)O)c(-c3ccccc3)c2c1	11%	i	?	13%	4.1µM*	?
COc1cccc(C(=O)N2CCCc3ccccc32)c1	2%	i	2%	3%	?	-2%
CCC(=O)N1N=C(c2cccc(NS(C)(=O)=O)c2)CC1c1cccs1 (stereo not given)	0%	i	1%	3%	18µM*	-87%
CC1(C(=O)NCC2CCOCC2)Cc2c(-c3cccc(C(F)(F)F)c3)ccnc2O1 (stereo not given)	3.7µM*	?	·	?	?	·
COc1cccc(-n2nnnc2S(C)(=O)=O)c1	7.3µM*	?	4.6µM*	?	?	?
